Screens (PubChem)
Shiga inhibitor – inhibitors of Shiga toxin in Vero cells | Vero cells, Shiga toxin protein synthesis inhibition reporter | inhibition, % at 38.7 µM | 290,000 compounds, 9.2% hits | AID 2315; in the data active = inhibition mostly above about 28%, no sharp cut-off; inactive = mostly below about 43%; note: 0% is about no effect
Cycloheximide cs – counter-screen for Shiga toxin inhibitors: cycloheximide protein synthesis inhibition | cell reporter, cycloheximide protein synthesis inhibition counterscreen | max response, % | 300,000 compounds, 12% hits | AID 2314; in the data active = max response mostly above about 13%, no sharp cut-off; inactive = mostly below about 14%; note: read at 38.3 µM for the half of the compounds with a filed dose; 0% is about no effect
AmpC detergent – blocks E. coli AmpC beta-lactamase in detergent assay; P00811; AmpC hydrolysis of nitrocefin, absorbance 480 nm, 0.01% Triton; Potency, µM (titrated, usually from 114 µM), inactives show top-dose activity change, negative = inhibition, actives largely listed as inhibitors; 370,000 compounds, 0.041% hits;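 note: potency is the fitted concentration of half-maximal effect; 0% = no-compound wells and -100% = no-enzyme wells; nearly all actives have a fitted effect of over 25% in size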
Target sequence (P00811 whole entry, looked up): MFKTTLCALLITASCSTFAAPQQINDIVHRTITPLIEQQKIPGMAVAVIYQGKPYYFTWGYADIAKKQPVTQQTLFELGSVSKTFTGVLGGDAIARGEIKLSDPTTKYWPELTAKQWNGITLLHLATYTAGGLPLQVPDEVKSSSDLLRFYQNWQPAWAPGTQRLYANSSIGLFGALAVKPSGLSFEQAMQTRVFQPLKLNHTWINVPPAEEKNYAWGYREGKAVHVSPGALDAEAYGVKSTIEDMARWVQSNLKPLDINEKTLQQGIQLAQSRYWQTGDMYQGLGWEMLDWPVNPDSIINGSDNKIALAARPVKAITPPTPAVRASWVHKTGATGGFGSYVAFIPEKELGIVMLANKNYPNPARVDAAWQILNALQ
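20 mM phosphate pH 7.0 + 0.01% (detergent screen) or 0.0001% Triton X-100; 5.3 nM AmpC reagent; cpd preinc 15 min RT; nitrocefin (800 uM stock) to start; A480 q20 s × 4 min; Activity was normalised to no-enzyme and no-compound control wells.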
AmpC inh no detg – AmpC beta-lactamase inhibition without detergent; P00811; AmpC nitrocefin hydrolysis, absorbance 480 nm, 0.0001% Triton; Potency, µM (doses to about 57.1 µM), without a hit: at the top dose activity change, negative = inhibition, usual class: inhibitors; 330,000 compounds, 0.52% hits;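 note: potency is the fitted concentration of half-maximal effect; plate controls were no compound for no effect and no enzyme for full effect; nearly all actives have a fitted effect of over 20% in size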
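20 mM phosphate pH 7.0 + 0.01% (detergent screen) or 0.0001% Triton X-100; 5.3 nM AmpC reagent; cpd preinc 15 min RT; nitrocefin (800 uM stock) to start; A480 q20 s × 4 min; Activity was normalised to no-enzyme and no-compound control wells.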
AMA1-RON2 inh – disrupts binding of P. falciparum AMA1 to RON2 | Potency, µM (top dose mostly 58.2 µM), for the others: at the highest dose activity change, negative = inhibition, actives largely listed as inhibitors | AlphaScreen AMA1-biotinylated RON2 peptide binding | 360,000 compounds, 0.2% hits;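 note: potency is the fitted concentration of half-maximal effect; 0% = vehicle wells and -100% = peptide control; nearly all actives have a fitted effect of over 45% in size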
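AMA1 (3D7) with his tag at 25 nM final met compounds first, then biotinylated RON2 peptide at 25 nM; detection used donor plus acceptor beads, 10 µg/mL apiece, read by AlphaScreen after 30 min at room temperature.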
SARS PLP yeast – SARS-CoV PLP inhibition in yeast | S. cerevisiae expressing SARS-CoV PLpro, growth rescue | Potency, µM (highest dose often 32.9 µM), inactives show top-dose activity, positive = growth rescue, hits mostly activators | 330,000 compounds, 0.19% hits | AID 485353; calls by dose curve; note: potency is the fitted concentration of half-maximal effect; 0% is about no effect; nearly all actives have a fitted effect of over 55% in size
The depositor's hits bear a star; ? = inconclusive; . = not tested or not shown; [ ] = remark or other dose. This is one part of a sample in which hits are shown more often than they occur. Unless noted, calls come from the whole dose curve; as a rule, active = well fitted curve in the direction sought with a large enough effect; inconclusive = small, poorly fitted or top-dose-only effect, or another doubt; inactive = no such curve, though single readings can be large; an effect the other way counts as inactive or inconclusive.

SMILES | Shiga inhibitor | Cycloheximide cs | AmpC detergent | AmpC inh no detg | AMA1-RON2 inh | SARS PLP yeast
CC(C)c1nnc(NC(=O)COc2ccccc2[N+](=O)[O-])s1 | 96.4* | 19.6* | 6.3% | -21.0% | -2.2% | 0.2%
CCCCNC(=O)/C(C#N)=C/c1ccc2c(c1)OCCO2 | 50.2* | 47.4* | ? | -10.0% | 3.2%[2.32 µM] | -3.6%
[O-]/[N+](=C/c1ccco1)c1ccccc1 | 39.7 | 23.2* | 1.6% | -11.0% | -6.1% | -0.8%
COc1ccc(NC(=O)CCCCCN2C(=O)c3ccccc3C2=O)c(OC)c1 | -11.4 | 1.7 | 4.7% | -3.4% | -1.2% | -0.4%
CC(=O)Nc1ccc(NC(=O)CCn2c(=S)oc3ccccc32)cc1 | 3.0 | -1.8 | -9.5% | -9.9% | 12.6% | 0.8%
COc1ccc(CNC(=O)C2CCCN(c3ncnc4c3nc3n4CCCCC3)C2)cc1 (stereo not drawn) | -3.1 | -4.4 | -3.1% | -8.3% | 7.2% | -2.1%
CN(C)/C=C1/N=C(c2ccccc2)OC1=O | 13.0 | 11.4 | 1.6% | -6.4% | 26.5% | 1.1%
CCC(CC)C(=O)Nc1ccc2nc(SCC(=O)N3CCCC3)sc2c1 | . | . | -1.0% | . | . | .
COc1ccc(-c2ccc(-c3noc(-c4cccc(OC)c4)n3)c(OC)n2)cc1 | -16.6 | -2.1 | 10.0% | 1.6% | 12.2% | 11.6%
CCOCCCNC(=O)CCc1nnc2ccc(N3CCN(c4cccc(OC)c4)CC3)nn12 | . | . | -4.1% | . | . | .
Cc1cccc(Oc2coc3cc(OC(=O)c4cncc(Br)c4)ccc3c2=O)c1 | 22.0 | 1.7 | -2.2% | -25.0% | -0.8% | -1.5%
CCN(Cc1ccccc1)C(=O)COc1ccccc1 | . | 1.3 | -10.9% | -0.4% | ? | -3.1%
Cc1ccc(C(=O)/C=C/c2ccc3c(c2)OCCO3)c(O)c1 | 86.5* | 39.9* | -6.4% | -2.7% | ? | -1.0%
O=C(Nc1ccc2c(c1)OCCO2)c1ccco1 | 112.4* | 40.4* | -12.3% | -15.4% | -11.9% | -15.4%
NC(=O)c1ccccc1OCC(=O)NS(=O)(=O)c1ccc(Cl)cc1 | -7.6 | -0.7 | -0.2% | -18.0% | -3.2% | 4.0%
CSc1cccc(NC(=O)COc2ccccc2C)c1 | 47.5* | 15.7* | -11.5% | ? | -11.0% | -1.1%
O=c1[nH]c(=S)n(C2CC2)c(O)c1/C=N/Nc1ccccc1 | 64.7* | 24.1* | -11.3% | 12.6µM* | 28.1% | -22.6%
Cc1ccc(S(=O)(=O)c2cc(OC(=O)c3ccco3)ccc2OC(=O)c2ccco2)cc1 | -10.7 | -1.7 | -20.6% | 12.6µM* | -12.2% | 3.2%
Cc1c(Cl)cccc1NC(=O)C(C)n1c(=O)cc(C)c2c(C)nn(-c3ccccc3)c21 (stereo not drawn) | . | . | 12.9% | . | . | .
Brc1ccc(-c2cn3ccccc3n2)cc1 | 51.7* | 35.2* | -5.5% | -14.6% | -7.1% | -4.2%
CC(=O)Nc1ccc(S(=O)(=O)NCCC(=O)OCCN2C(=O)c3ccccc3C2=O)cc1 | -12.6 | 0.9 | -11.8% | -2.8% | 0.0% | 1.4%
Cc1ccccc1OCC(=O)N=Nc1c(O)n(C)c2ccccc12 | 24.3 | 9.6 | -8.0% | -8.8% | -6.8% | -0.5%
O=C(NC1CCCCC1)c1cc2cc(Br)ccc2o1 | 75.7* | 58.3* | -7.6% | -41.0% | 5.7% | -5.8%
CCOc1ccc(NC(=O)c2ccc(NC(=S)NC3CCCCC3)cc2)cc1 | 35.6 | 23.7* | 1.2% | -18.9% | 8.4% | -0.4%
Cc1cnc(NC(=O)c2ccco2)s1 | 125.4* | 34.0* | ? | -10.3% | 2.7% | 3.8%
SMILES | Shiga inhibitor | Cycloheximide cs | AmpC detergent | AmpC inh no detg | AMA1-RON2 inh | SARS PLP yeast
COc1ccc(Cc2nc(-c3cccc(C)c3)no2)cc1 | 111.6* | 52.1* | -2.1% | -2.8% | 86.0% | ?
Cc1cc(F)cc(-c2cc(C(=O)NCc3cccc(Cl)c3)[nH]n2)c1 | . | . | . | . | 1.3% | .
CCCn1nc(C(=O)OCC(=O)c2ccccc2)c2ccccc2c1=O | -3.2 | -2.1 | -0.6% | -2.3% | -21.6% | -8.0%
Cc1ccc(-c2cc(C(=O)N3CCOCC3)c3ccccc3n2)cc1 | 21.3 | 2.3 | 0.1% | ? | -5.9% | -15.7%
Cc1ccc(NC(=O)CSc2nnc(NC(=O)NC3CCCCC3)s2)cc1 | . | . | -1.6% | . | . | .
O=C(O)c1cccc(N2C(=O)c3cccc(Oc4ccc(Cl)cc4)c3C2=O)c1 | 0.9 | 18.6* | -13.8% | -33.9% | -4.4% | ?
O=C(O)c1ccccc1C(=O)Nc1ccc(S(=O)(=O)N2CCCC2)cc1 | 22.4 | -3.0 | 3.3% | -8.2% | 0.0% | 3.6%
O=C(OCc1nnc(-c2ccccc2)o1)c1ccc(CO)cc1 | 30.0 | 16.5 | 1.5% | -22.4% | 14.7% | 3.7%
Cc1ccc(C(=O)Nc2ccc3c(c2)OCCO3)o1 | 34.9 | 30.7* | ? | -11.4% | -1.5% | -15.5%
Cc1ccc(NC(=O)c2ccc(C(C)(C)C)cc2)cc1[N+](=O)[O-] | 11.8* | 43.4* | ? | -18.9% | -27.9% | 11.8%
Clc1ccc(/C=N/NC2=Nc3cccc4cccc2c34)cc1 | 85.3* | 24.3* | -0.6% | -10.2% | -16.1% | -23.9%
Cc1ccc(N2CCN(C(=O)C3CCC(CNS(=O)(=O)c4ccc(Br)s4)CC3)CC2C)cc1 (stereo not drawn) | . | . | 2.1% | . | . | .
COc1ccc(-c2cc(-c3ccccc3)nc(NN)n2)cc1OC | 34.6 | 16.7* | 5.7% | 168.3% | 10.6% | 0.6%
Cc1cccc(C(=O)Nc2sc(C)c(-c3ccccc3)c2C#N)c1 | 59.0* | 40.7* | ? | -14.8% | -7.6% | -6.6%
COCC(C)n1c(C)cc(C(=O)CSc2nnnn2-c2ccc(O)cc2)c1C (stereo not drawn) | 49.9* | 28.5* | 4.3% | -34.5% | -11.9% | -0.7%
CCC(=O)Nc1cccc(-c2nc3ccccc3c(=O)o2)c1 | -22.1 | -5.0 | 4.5% | -17.9% | 3.5% | 8.2%
COC(=O)CON1C(=O)c2ccccc2C1=O | -5.9 | 0.3 | -5.8% | -19.3% | -6.0% | -3.6%
COc1ccc(OCCCn2c(=O)oc3ccc(C)cc32)cc1 | . | . | -5.1% | . | . | .
O=C(NCc1ccc2c(c1)OCO2)c1cnc2ccccn2c1=O | -14.0 | -0.8 | 1.3% | -1.1% | -5.6% | ?
O=S(=O)(NC1CCCCCCC1)c1ccccc1 | -6.4 | -0.2 | ? | -13.3% | -16.1% | 0.3%
O=C(N/N=C/c1c(O)ccc2ccccc12)c1[nH]ncc1Br | 81.9* | 43.5* | -1.6% | -31.5% | 43.9% | ?
Cn1cc(CCNC(=O)c2ccc3nc(Cc4ccccc4F)oc3c2)cn1 | 92.2* | 30.0* | -1.1% | 29.0% | -1.5% | -3.5%
COc1ccc(C(=O)CCNc2ccc(F)cc2)cc1 | 82.1* | 28.5* | 5.2% | -19.8% | -1.4% | -0.2%
COc1ccc(-c2cc(C(C)=O)c(C)n2CCC(=O)NCc2ccc(C)cc2)cc1 | . | . | -1.2% | . | . | .
Cc1ccc2nc(NC(=O)CCCC(=O)O)sc2c1 | 5.6 | -3.1 | 4.9% | -7.0% | 1.0% | 0.1%
COc1cc(C(=O)OCC(=O)Nc2nnc(-c3ccccc3)o2)cc(OC)c1OC | . | . | -2.4% | -25.6% | -12.7% | -7.6%
